{"source": "the supplement of paper PMC10849652", "assay_in_all_cases": "log2 fold change, soluble protein after heating vs DMSO (PISA); higher = thermal stabilisation; K562 lysate, 10 uM; active = over 0.2 and 3.5 SD of the protein, either way, in both replicates (recomputed)", "key": {"[1]": {"compound": "C1=CC=C(C=C1)[C@H](COC2=CC3=C(C=C2)NC(=O)N3)NC(=O)C4=CC=CN(C4=O)CC5=CC(=C(C=C5)F)F", "how_it_was_run": "(§1)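 Values give the log-two fold change in thermal stability against solvent controls, from duplicates. Crude K562 extract at 1 mg/mL protein, made by dounce homogenisation in PBS pH 7.4 with 1 mM MgCl2, was treated with 10 μM compound for 30 min. After 3 min heating across 48°C-58°C, aliquots were pooled, adjusted to 0.5% NP-40 at 4°C and centrifuged at 21,000xg for 90 min. The supernatant was measured by TMTpro 16plex LC-MS/MS with channel sums equalised.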"}, "[2]": {"compound": "CC1=C(SC2=C1C(=N[C@H](C3=NN=C(N32)C)CC(=O)N)C4=CC=C(C=C4)Cl)C", "how_it_was_run": "as §1"}, "[3]": {"compound": "CC1=C2C(=CC=C1)N=C(N(C2=O)C3=CC=CC=C3C)CN4C=NC5=C(N=CN=C54)N", "how_it_was_run": "as §1"}, "[4]": {"compound": "Cc1sc2c(c1C)C(c1ccc(Cl)cc1)=N[C@@H](CC(=O)OC(C)(C)C)c1nnc(C)n1-2", "how_it_was_run": "as §1"}, "[5]": {"compound": "c1ccc([C@@H]2C[C@H]2NC2CCNCC2)cc1", "how_it_was_run": "as §1"}}, "note": "Targets with a hit are over-represented here; the source holds about 8,800 in all. About 0.5% of all pairs of compound and target were hits. Values without a mark were called inactive.", "data": [{"target": "ABHD12 isoform 2 (UniProt Q8N2K0)", "sequence (Q8N2K0 whole entry, looked up)": "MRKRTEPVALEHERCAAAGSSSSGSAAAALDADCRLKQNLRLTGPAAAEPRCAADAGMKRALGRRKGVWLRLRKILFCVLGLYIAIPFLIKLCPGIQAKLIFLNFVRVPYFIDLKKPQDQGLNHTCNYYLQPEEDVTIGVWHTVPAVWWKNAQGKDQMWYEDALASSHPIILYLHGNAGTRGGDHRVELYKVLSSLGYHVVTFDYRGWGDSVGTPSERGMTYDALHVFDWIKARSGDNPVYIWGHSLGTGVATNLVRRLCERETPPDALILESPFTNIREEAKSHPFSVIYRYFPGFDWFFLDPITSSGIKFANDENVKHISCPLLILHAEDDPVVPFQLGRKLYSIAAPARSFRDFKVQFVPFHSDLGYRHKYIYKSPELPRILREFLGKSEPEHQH", "values": [{"measurement": "log2 fold change", "setting": "[1]", "value": 0.008}, {"measurement": "log2 fold change", "setting": "[2]", "value": 0.042}, {"measurement": "log2 fold change", "setting": "[3]", "value": 0.003}, {"measurement": "log2 fold change", "setting": "[4]", "value": 0.031}, {"measurement": "log2 fold change", "setting": "[5]", "value": 0.042}]}, {"target": "ADAM17 (UniProt P78536)", "values": [{"measurement": "log2 fold change", "setting": "[1]", "value": -0.098}, {"measurement": "log2 fold change", "setting": "[2]", "value": "-0.251 (active)"}, {"measurement": "log2 fold change", "setting": "[3]", "value": 0.093}, {"measurement": "log2 fold change", "setting": "[4]", "value": 0.002}, {"measurement": "log2 fold change", "setting": "[5]", "value": -0.032}]}, {"target": "ABL1 isoform 2 (UniProt P00519)", "values": [{"measurement": "log2 fold change", "setting": "[1]", "value": -0.042}, {"measurement": "log2 fold change", "setting": "[2]", "value": -0.065}, {"measurement": "log2 fold change", "setting": "[3]", "value": 0.067}, {"measurement": "log2 fold change", "setting": "[4]", "value": -0.017}, {"measurement": "log2 fold change", "setting": "[5]", "value": 0.102}]}, {"target": "ANXA2 isoform 2 (UniProt P07355)", "sequence (P07355 whole entry, looked up)": "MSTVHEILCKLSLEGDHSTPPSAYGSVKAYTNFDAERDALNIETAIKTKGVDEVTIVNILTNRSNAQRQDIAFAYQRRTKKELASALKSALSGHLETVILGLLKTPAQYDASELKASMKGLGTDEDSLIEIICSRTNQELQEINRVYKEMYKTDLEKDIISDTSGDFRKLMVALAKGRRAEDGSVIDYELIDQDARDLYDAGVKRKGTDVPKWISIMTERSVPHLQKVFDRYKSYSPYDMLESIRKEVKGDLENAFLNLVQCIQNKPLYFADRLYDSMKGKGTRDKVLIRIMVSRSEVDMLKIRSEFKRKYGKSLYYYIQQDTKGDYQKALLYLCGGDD", "values": [{"measurement": "log2 fold change", "setting": "[1]", "value": 0}, {"measurement": "log2 fold change", "setting": "[2]", "value": -0.005}, {"measurement": "log2 fold change", "setting": "[3]", "value": -0.019}, {"measurement": "log2 fold change", "setting": "[4]", "value": 0.024}, {"measurement": "log2 fold change", "setting": "[5]", "value": 0.02}]}, {"target": "AMD1 (UniProt P17707)", "values": [{"measurement": "log2 fold change", "setting": "[1]", "value": -0.027}, {"measurement": "log2 fold change", "setting": "[2]", "value": 0.01}, {"measurement": "log2 fold change", "setting": "[3]", "value": -0.017}, {"measurement": "log2 fold change", "setting": "[4]", "value": 0.005}, {"measurement": "log2 fold change", "setting": "[5]", "value": -0.019}]}, {"target": "ARL15 (UniProt Q9NXU5)", "values": [{"measurement": "log2 fold change", "setting": "[1]", "value": 0.02}, {"measurement": "log2 fold change", "setting": "[2]", "value": -0.005}, {"measurement": "log2 fold change", "setting": "[3]", "value": 0.018}, {"measurement": "log2 fold change", "setting": "[4]", "value": -0.009}, {"measurement": "log2 fold change", "setting": "[5]", "value": 0.269}]}, {"target": "AIMP2 isoform 2 (UniProt Q13155)", "sequence (Q13155 whole entry, looked up)": "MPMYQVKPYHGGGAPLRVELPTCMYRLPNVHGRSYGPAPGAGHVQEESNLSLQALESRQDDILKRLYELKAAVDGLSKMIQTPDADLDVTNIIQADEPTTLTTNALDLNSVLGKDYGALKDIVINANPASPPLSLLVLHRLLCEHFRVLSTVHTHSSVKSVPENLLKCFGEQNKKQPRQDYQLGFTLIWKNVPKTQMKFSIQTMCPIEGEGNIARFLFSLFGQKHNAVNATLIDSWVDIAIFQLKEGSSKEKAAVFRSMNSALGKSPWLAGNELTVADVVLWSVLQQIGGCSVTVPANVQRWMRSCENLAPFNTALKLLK", "values": [{"measurement": "log2 fold change", "setting": "[1]", "value": 0.182}, {"measurement": "log2 fold change", "setting": "[2]", "value": 0.029}]}, {"target": "ANP32E (UniProt Q9BTT0)", "sequence (Q9BTT0 whole entry, looked up)": "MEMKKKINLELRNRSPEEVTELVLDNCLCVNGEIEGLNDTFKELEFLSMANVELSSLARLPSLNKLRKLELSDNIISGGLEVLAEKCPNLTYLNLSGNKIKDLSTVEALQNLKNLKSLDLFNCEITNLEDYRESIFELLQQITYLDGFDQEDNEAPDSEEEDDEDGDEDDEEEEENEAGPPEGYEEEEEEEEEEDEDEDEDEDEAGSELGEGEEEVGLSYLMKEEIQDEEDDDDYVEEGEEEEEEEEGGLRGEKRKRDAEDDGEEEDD", "values": [{"measurement": "log2 fold change", "setting": "[1]", "value": 0.043}, {"measurement": "log2 fold change", "setting": "[2]", "value": -0.005}, {"measurement": "log2 fold change", "setting": "[3]", "value": -0.053}, {"measurement": "log2 fold change", "setting": "[4]", "value": -0.038}, {"measurement": "log2 fold change", "setting": "[5]", "value": 0.026}]}, {"target": "ALDH5A1 isoform 2 (UniProt P51649)", "values": [{"measurement": "log2 fold change", "setting": "[1]", "value": -0.029}, {"measurement": "log2 fold change", "setting": "[2]", "value": -0.018}, {"measurement": "log2 fold change", "setting": "[3]", "value": -0.017}, {"measurement": "log2 fold change", "setting": "[4]", "value": 0.004}, {"measurement": "log2 fold change", "setting": "[5]", "value": 0.075}]}, {"target": "ALG3 (UniProt Q92685)", "sequence (Q92685 whole entry, looked up)": "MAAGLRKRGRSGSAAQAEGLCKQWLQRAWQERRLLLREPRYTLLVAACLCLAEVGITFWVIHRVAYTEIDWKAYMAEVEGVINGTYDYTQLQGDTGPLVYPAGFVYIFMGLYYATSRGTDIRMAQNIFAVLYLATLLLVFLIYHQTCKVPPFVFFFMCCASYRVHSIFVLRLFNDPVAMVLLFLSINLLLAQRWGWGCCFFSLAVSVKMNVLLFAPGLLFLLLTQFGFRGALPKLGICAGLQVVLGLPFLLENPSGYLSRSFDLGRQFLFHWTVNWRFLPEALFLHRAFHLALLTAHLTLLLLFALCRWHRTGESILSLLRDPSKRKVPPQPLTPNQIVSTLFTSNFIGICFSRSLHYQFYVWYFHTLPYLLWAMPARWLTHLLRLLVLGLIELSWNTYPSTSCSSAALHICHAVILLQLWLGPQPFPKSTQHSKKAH", "values": [{"measurement": "log2 fold change", "setting": "[1]", "value": 0.002}, {"measurement": "log2 fold change", "setting": "[2]", "value": -0.006}, {"measurement": "log2 fold change", "setting": "[3]", "value": 0.048}, {"measurement": "log2 fold change", "setting": "[4]", "value": -0.035}, {"measurement": "log2 fold change", "setting": "[5]", "value": -0.127}]}, {"target": "AIMP2 (UniProt Q13155)", "values": [{"measurement": "log2 fold change", "setting": "[1]", "value": -0.028}, {"measurement": "log2 fold change", "setting": "[2]", "value": 0.021}, {"measurement": "log2 fold change", "setting": "[3]", "value": 0.013}, {"measurement": "log2 fold change", "setting": "[4]", "value": 0.036}, {"measurement": "log2 fold change", "setting": "[5]", "value": 0.041}]}, {"target": "AGPAT1 (UniProt Q99943)", "values": [{"measurement": "log2 fold change", "setting": "[1]", "value": -0.04}, {"measurement": "log2 fold change", "setting": "[2]", "value": 0.024}, {"measurement": "log2 fold change", "setting": "[3]", "value": 0.089}, {"measurement": "log2 fold change", "setting": "[4]", "value": -0.038}, {"measurement": "log2 fold change", "setting": "[5]", "value": -0.134}]}, {"target": "ASB6 (UniProt Q9NWX5)", "sequence (Q9NWX5 whole entry, looked up)": "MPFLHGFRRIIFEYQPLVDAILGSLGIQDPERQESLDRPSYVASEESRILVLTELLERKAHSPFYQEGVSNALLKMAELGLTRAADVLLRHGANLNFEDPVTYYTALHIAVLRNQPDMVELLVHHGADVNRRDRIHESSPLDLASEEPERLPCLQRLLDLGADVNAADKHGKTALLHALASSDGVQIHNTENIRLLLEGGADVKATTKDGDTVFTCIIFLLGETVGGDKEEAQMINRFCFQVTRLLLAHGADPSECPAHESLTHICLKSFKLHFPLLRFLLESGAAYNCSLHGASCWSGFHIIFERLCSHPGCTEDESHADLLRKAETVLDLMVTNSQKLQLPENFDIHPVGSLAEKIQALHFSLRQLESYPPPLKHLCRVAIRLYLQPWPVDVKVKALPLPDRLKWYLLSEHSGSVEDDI", "values": [{"measurement": "log2 fold change", "setting": "[1]", "value": 0.012}, {"measurement": "log2 fold change", "setting": "[2]", "value": 0.125}, {"measurement": "log2 fold change", "setting": "[3]", "value": 0.005}, {"measurement": "log2 fold change", "setting": "[4]", "value": 0.016}, {"measurement": "log2 fold change", "setting": "[5]", "value": 0.028}]}, {"target": "ABI1 isoform 9 (UniProt Q8IZP0)", "values": [{"measurement": "log2 fold change", "setting": "[1]", "value": -0.013}, {"measurement": "log2 fold change", "setting": "[2]", "value": -0.008}, {"measurement": "log2 fold change", "setting": "[3]", "value": -0.006}, {"measurement": "log2 fold change", "setting": "[4]", "value": -0.004}, {"measurement": "log2 fold change", "setting": "[5]", "value": -0.117}]}, {"target": "ABCF2 isoform 2 (UniProt Q9UG63)", "values": [{"measurement": "log2 fold change", "setting": "[1]", "value": -0.022}, {"measurement": "log2 fold change", "setting": "[2]", "value": -0.011}, {"measurement": "log2 fold change", "setting": "[3]", "value": 0.04}, {"measurement": "log2 fold change", "setting": "[4]", "value": -0.019}, {"measurement": "log2 fold change", "setting": "[5]", "value": 0.055}]}, {"target": "AK4 (UniProt P27144)", "values": [{"measurement": "log2 fold change", "setting": "[1]", "value": 0.025}, {"measurement": "log2 fold change", "setting": "[2]", "value": -0.038}, {"measurement": "log2 fold change", "setting": "[3]", "value": 0.059}, {"measurement": "log2 fold change", "setting": "[4]", "value": 0.024}, {"measurement": "log2 fold change", "setting": "[5]", "value": 0.026}]}, {"target": "ACBD6 (UniProt Q9BR61)", "sequence (Q9BR61 whole entry, looked up)": "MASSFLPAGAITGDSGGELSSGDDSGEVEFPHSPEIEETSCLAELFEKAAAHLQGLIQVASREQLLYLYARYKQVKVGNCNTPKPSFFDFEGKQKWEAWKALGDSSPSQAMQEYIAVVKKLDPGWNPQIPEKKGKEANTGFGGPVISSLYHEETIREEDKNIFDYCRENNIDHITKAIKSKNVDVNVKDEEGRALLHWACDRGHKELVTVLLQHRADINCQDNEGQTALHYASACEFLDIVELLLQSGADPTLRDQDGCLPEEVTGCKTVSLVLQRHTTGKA", "values": [{"measurement": "log2 fold change", "setting": "[1]", "value": 0.014}, {"measurement": "log2 fold change", "setting": "[2]", "value": 0.019}, {"measurement": "log2 fold change", "setting": "[3]", "value": -0.009}, {"measurement": "log2 fold change", "setting": "[4]", "value": -0.045}, {"measurement": "log2 fold change", "setting": "[5]", "value": -0.022}]}, {"target": "AGPS (UniProt O00116)", "sequence (O00116 whole entry, looked up)": "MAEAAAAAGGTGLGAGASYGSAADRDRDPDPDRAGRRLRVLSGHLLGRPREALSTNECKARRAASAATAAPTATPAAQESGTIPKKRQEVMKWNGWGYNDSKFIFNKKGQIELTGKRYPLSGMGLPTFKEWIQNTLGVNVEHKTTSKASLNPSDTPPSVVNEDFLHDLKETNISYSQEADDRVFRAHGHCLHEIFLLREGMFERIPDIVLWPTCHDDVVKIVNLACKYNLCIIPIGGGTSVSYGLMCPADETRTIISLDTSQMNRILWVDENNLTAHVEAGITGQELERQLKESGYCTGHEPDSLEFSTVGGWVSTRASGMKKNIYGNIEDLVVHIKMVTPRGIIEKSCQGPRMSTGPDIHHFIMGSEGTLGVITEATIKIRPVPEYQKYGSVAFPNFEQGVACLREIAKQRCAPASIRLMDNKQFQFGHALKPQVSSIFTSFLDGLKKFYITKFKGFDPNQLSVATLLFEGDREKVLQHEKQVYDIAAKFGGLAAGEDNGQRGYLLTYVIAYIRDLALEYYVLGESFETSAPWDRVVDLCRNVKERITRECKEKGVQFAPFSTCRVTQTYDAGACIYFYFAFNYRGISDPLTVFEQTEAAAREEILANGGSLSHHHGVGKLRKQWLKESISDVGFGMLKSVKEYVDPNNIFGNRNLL", "values": [{"measurement": "log2 fold change", "setting": "[1]", "value": -0.103}, {"measurement": "log2 fold change", "setting": "[2]", "value": 0.016}, {"measurement": "log2 fold change", "setting": "[3]", "value": 0.035}, {"measurement": "log2 fold change", "setting": "[4]", "value": 0.019}, {"measurement": "log2 fold change", "setting": "[5]", "value": -0.006}]}, {"target": "ASNS (UniProt P08243)", "sequence (P08243 whole entry, looked up)": "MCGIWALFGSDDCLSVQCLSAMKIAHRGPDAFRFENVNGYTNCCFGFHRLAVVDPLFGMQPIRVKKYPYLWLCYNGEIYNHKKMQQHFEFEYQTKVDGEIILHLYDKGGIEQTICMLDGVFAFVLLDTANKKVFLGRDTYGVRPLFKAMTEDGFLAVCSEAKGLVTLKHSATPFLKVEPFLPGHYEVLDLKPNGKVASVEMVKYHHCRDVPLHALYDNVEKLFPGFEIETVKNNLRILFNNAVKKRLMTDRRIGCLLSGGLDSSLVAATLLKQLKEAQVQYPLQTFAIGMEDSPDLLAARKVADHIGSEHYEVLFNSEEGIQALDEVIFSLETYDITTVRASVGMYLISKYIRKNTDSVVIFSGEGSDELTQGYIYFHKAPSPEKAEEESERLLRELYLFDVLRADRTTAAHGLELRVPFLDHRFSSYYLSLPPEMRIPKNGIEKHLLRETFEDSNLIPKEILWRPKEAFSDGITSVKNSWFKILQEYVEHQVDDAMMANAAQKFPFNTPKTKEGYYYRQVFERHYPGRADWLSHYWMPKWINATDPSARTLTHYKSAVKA", "values": [{"measurement": "log2 fold change", "setting": "[1]", "value": 0.006}, {"measurement": "log2 fold change", "setting": "[2]", "value": 0.021}, {"measurement": "log2 fold change", "setting": "[3]", "value": 0.027}, {"measurement": "log2 fold change", "setting": "[4]", "value": 0.057}, {"measurement": "log2 fold change", "setting": "[5]", "value": 0.033}]}, {"target": "AP3D1 isoform 5 (UniProt O14617)", "values": [{"measurement": "log2 fold change", "setting": "[1]", "value": 0.042}, {"measurement": "log2 fold change", "setting": "[2]", "value": -0.027}, {"measurement": "log2 fold change", "setting": "[3]", "value": 0.003}, {"measurement": "log2 fold change", "setting": "[4]", "value": 0.025}, {"measurement": "log2 fold change", "setting": "[5]", "value": -0.028}]}, {"target": "ACIN1 (UniProt E7EQT4)", "values": [{"measurement": "log2 fold change", "setting": "[1]", "value": 0.04}, {"measurement": "log2 fold change", "setting": "[2]", "value": 0.015}, {"measurement": "log2 fold change", "setting": "[3]", "value": 0.037}, {"measurement": "log2 fold change", "setting": "[4]", "value": 0.032}, {"measurement": "log2 fold change", "setting": "[5]", "value": -0.118}]}, {"target": "ACLY (UniProt P53396)", "sequence (P53396 whole entry, looked up)": "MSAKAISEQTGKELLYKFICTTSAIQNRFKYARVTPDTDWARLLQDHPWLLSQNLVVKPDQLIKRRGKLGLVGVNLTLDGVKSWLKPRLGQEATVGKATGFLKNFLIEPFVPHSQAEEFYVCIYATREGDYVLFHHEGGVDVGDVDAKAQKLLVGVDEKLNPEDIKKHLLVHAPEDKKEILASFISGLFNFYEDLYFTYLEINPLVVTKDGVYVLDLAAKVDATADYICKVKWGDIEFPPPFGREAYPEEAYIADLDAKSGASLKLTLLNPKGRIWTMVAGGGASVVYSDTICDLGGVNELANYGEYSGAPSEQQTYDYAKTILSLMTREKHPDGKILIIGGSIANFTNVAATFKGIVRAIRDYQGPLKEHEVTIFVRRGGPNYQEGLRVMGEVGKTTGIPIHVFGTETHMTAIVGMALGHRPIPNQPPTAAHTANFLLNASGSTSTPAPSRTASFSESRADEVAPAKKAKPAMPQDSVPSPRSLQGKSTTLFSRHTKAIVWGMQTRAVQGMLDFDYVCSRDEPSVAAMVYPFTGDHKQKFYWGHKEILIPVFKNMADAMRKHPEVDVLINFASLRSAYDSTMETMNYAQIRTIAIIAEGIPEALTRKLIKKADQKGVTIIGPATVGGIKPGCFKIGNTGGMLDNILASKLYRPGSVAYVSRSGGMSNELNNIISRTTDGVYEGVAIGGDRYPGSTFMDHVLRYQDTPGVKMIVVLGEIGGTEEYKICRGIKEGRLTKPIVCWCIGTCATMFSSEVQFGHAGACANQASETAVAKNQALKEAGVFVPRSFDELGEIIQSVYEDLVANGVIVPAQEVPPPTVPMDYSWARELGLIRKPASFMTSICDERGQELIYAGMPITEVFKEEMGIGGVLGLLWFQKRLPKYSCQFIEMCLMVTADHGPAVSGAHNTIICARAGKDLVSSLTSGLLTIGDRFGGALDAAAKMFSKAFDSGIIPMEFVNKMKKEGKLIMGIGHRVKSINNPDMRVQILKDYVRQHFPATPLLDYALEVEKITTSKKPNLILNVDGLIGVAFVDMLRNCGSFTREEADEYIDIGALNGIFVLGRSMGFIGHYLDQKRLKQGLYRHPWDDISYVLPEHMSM", "values": [{"measurement": "log2 fold change", "setting": "[1]", "value": 0.011}, {"measurement": "log2 fold change", "setting": "[2]", "value": 0.03}, {"measurement": "log2 fold change", "setting": "[3]", "value": 0.004}, {"measurement": "log2 fold change", "setting": "[4]", "value": 0.03}, {"measurement": "log2 fold change", "setting": "[5]", "value": 0.023}]}, {"target": "ARMCX5 (UniProt Q6P1M9)", "values": [{"measurement": "log2 fold change", "setting": "[1]", "value": 0.021}, {"measurement": "log2 fold change", "setting": "[2]", "value": -0.07}, {"measurement": "log2 fold change", "setting": "[3]", "value": 0.057}, {"measurement": "log2 fold change", "setting": "[4]", "value": 0.036}, {"measurement": "log2 fold change", "setting": "[5]", "value": -0.03}]}, {"target": "ARL1 (UniProt P40616)", "sequence (P40616 whole entry, looked up)": "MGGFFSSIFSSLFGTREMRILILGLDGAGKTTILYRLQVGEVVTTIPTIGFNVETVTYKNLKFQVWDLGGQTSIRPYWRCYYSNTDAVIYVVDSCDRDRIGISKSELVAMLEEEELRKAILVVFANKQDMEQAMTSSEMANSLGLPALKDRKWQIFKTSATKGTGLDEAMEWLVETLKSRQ", "values": [{"measurement": "log2 fold change", "setting": "[1]", "value": 0.094}, {"measurement": "log2 fold change", "setting": "[2]", "value": 0.023}, {"measurement": "log2 fold change", "setting": "[3]", "value": 0.051}, {"measurement": "log2 fold change", "setting": "[4]", "value": -0.026}, {"measurement": "log2 fold change", "setting": "[5]", "value": 0.026}]}]}
